{
  "source": "PubChem BioAssay AID1347142",
  "about": "(National Center for Advancing Translational Sciences (NCATS), 2019)",
  "note": "Results filed as inconclusive are left out. Calls of active or inactive are those of the source. The call rests on the fitted dose curve; in most records, active means well fitted inhibition curve with a large enough effect; inconclusive means small, poorly fitted or top-dose-only effect; inactive means no such curve, though single readings can be large or run the other way. Further: nearly all actives have a fitted effect of over 80% in size. Potency means the concentration at half of the fitted maximal effect.",
  "data": [
    {"biological_target": "N-terminal Xaa-Pro-Lys N-methyltransferase 1 (Homo sapiens) (UniProt Q9BV86)", "sequence (Q9BV86 whole entry, looked up)": "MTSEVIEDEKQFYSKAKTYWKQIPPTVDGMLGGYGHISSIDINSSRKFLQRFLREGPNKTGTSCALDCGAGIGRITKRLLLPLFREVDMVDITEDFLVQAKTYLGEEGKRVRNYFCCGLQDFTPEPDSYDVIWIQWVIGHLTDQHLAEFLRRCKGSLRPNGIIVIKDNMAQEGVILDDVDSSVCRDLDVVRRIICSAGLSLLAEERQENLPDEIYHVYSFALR", "experiment": "qHTS Assay for Inhibitors of N-terminal methyltransferase 1 (NTMT1): ThioGlo3 Assay Confirmatory Screen, Round 1.", "settings": "NTMT1 SAHH-coupled ThioGlo3 fluorescence, 30 min; series mostly up to 56.8 µM", "method_in_brief": "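Human NTMT1 at 125 nM was preincubated 1 min at room temperature with compounds at various concentrations or 1 uM RCC1-6 control. Substrate mix (100 uM SAM, 10 uM SAHH, 15 uM ThioGlo3) was added, and fluorescence (Ex 340/Em 450 nm) was read at start and after 30 min, normalized to background.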", "values": [
      {"smiles": "COC1C(CO)OC(n2cnc3c(=O)[nH]cnc32)C1O", "note": "(stereo unspecified)", "Potency": "inactive"},
      {"smiles": "OC[C@H]1O[C@@H](n2cnc3c(Nc4ccccc4)ncnc32)[C@H](O)[C@@H]1O", "Potency": "inactive"},
      {"smiles": "Nc1ncnc2c1ncn2[C@@H]1O[C@@H](CO)[C@H](O)[C@H]1O", "Potency": "inactive"},
      {"smiles": "COc1cc2c(NC3CCN(C(C)C)CC3)nc(N3CCCCC3)nc2cc1OCCOCCN(C)C", "Potency": "27.1 µM (active)"},
      {"smiles": "CNc1nc(N2CCCN(C)CC2)nc2cc(OC)c(OC)cc12", "Potency": "27.1 µM (active)"},
      {"smiles": "COc1cc2nc(N3CCCN(C)CC3)nc(NC(C)C)c2cc1OC", "Potency": "24.1 µM (active)"},
      {"smiles": "CCCCC#Cc1nc(NC)c2ncn([C@@H]3O[C@@H](CO)[C@H](O)[C@H]3O)c2n1", "Potency": "inactive"},
      {"smiles": "COc1cc2nc(N3CCN(C)CC3)nc(NCCN(C)C)c2cc1OC", "Potency": "24.1 µM (active)"},
      {"smiles": "CCN(c1cc(C#CCN2CCOCC2)cc(C(=O)NCc2c(C)cc(C)[nH]c2=O)c1C)C1CCC(N(C)CCOC)CC1", "note": "(stereo unspecified)", "Potency": "inactive"},
      {"smiles": "C=C1OC(CO)(n2cnc3c(N)ncnc32)C(O)C1O", "note": "(stereo unspecified)", "Potency": "inactive"},
      {"smiles": "OC[C@H]1O[C@@H](n2cnc3c(NC4CCCCC4)ncnc32)[C@H](O)[C@@H]1O", "Potency": "inactive"},
      {"smiles": "COc1cc2nc(NC3CCN(C)CC3)nc(N3CCCN(C)CC3)c2cc1OC", "Potency": "24.1 µM (active)"},
      {"smiles": "COc1cc2c(NC3CCN(C)CC3)nc(N3CCCN(C)CC3)nc2cc1OCCCN1CCOCC1", "Potency": "24.1 µM (active)"},
      {"smiles": "NC(=O)c1ccc[n+]([C@@H]2O[C@H](COP(=O)([O-])OP(=O)(O)OC[C@H]3O[C@@H](n4cnc5c(N)ncnc54)[C@H](O)[C@@H]3O)[C@@H](O)[C@H]2O)c1", "Potency": "inactive"},
      {"smiles": "COc1cc2nc(N3CCOCC3)nc(NC3CC3)c2cc1OC", "Potency": "27.1 µM (active)"},
      {"smiles": "CC(C)N(C[C@H]1O[C@@H](n2cnc3c(N)ncnc32)[C@H](O)[C@@H]1O)C1CC(CCc2nc3ccc(C(C)(C)C)cc3[nH]2)C1", "note": "(stereo partly specified)", "Potency": "inactive"},
      {"smiles": "COc1cc2c(NC3CCN(C)CC3)nc(N3CCCN(C)CC3)nc2cc1OCCOCCN(C)C", "Potency": "24.1 µM (active)"},
      {"smiles": "COc1cc2c(NC3CCN(C(C)C)CC3)nc(N3CCCN(C(C)C)CC3)nc2cc1OCCCN1CCCC1", "Potency": "27.1 µM (active)"},
      {"smiles": "C[C@H](Cc1ccccc1)Nc1ncnc2c1ncn2[C@@H]1O[C@H](CO)[C@@H](O)[C@H]1O", "Potency": "inactive"},
      {"smiles": "Nc1ncnc2c1ncn2[C@@H]1O[C@H](COP(=O)(O)O)[C@@H](O)[C@@H]1O", "Potency": "inactive"},
      {"smiles": "CNC(=O)[C@H]1O[C@@H](n2cnc3c(N)ncnc32)[C@H](O)[C@@H]1O", "Potency": "inactive"},
      {"smiles": "COc1cc2c(NC3CCN(C)CC3)nc(N3CCCN(C)CC3)nc2cc1OCc1ccccc1", "Potency": "19.2 µM (active)"},
      {"smiles": "COc1cc2nc(N3CCN(C)CC3)nc(NC3CCCCC3)c2cc1OC", "Potency": "27.1 µM (active)"},
      {"smiles": "COc1cc2c(NC3CCN(C)CC3)nc(N3CCCN(C)CC3)nc2cc1OCCCC(C)C", "Potency": "24.1 µM (active)"},
      {"smiles": "Nc1ncnc2c1[nH]c(=O)n2C1OC(CO)C(O)C1O", "note": "(stereo unspecified)", "Potency": "inactive"},
      {"smiles": "CC(C)=CCNc1ncnc2c1ncn2[C@@H]1O[C@H](CO)[C@@H](O)[C@H]1O", "Potency": "13.6 µM (active)"},
      {"smiles": "COc1cc2nc(N3CCOCC3)nc(NC(C)C)c2cc1OC", "Potency": "24.1 µM (active)"},
      {"smiles": "COc1cc2c(NC3CCN(CC4CCCCC4)CC3)nc(N3CCCN(C(C)C)CC3)nc2cc1OCCCN1CCCCC1", "Potency": "24.1 µM (active)"},
      {"smiles": "COc1cc2c(NC3CCN(C(C)C)CC3)nc(N3CCCN(C)CC3)nc2cc1OCCOCCN1CCCC1", "Potency": "27.1 µM (active)"},
      {"smiles": "Nc1ncnc2c1ncn2[C@H]1C[C@H](O)[C@@H](CO)O1", "Potency": "inactive"},
      {"smiles": "N#Cc1ccc(COC[C@H]2O[C@@H](n3c(NCc4ccc(Cl)c(Cl)c4)nc4c(N)ncnc43)[C@@H](O)[C@@H]2O)cc1", "Potency": "inactive"},
      {"smiles": "COc1cc2nc(N3CCCN(C)CC3)nc(NC3CCOCC3)c2cc1OC", "Potency": "24.1 µM (active)"},
      {"smiles": "COc1cc2c(NC3CCN(C)CC3)nc(N3CCCN(C)CC3)nc2cc1OCCCN(C)C", "Potency": "27.1 µM (active)"},
      {"smiles": "COc1cc2c(NC3CCN(C(C)C)CC3)nc(N3CCC(F)(F)CC3)nc2cc1OCCCN1CCCCC1", "Potency": "6.81 µM (active)"},
      {"smiles": "CCN(CC)CCCOc1cc2nc(N3CCCN(C)CC3)nc(NC3CCN(C)CC3)c2cc1OC", "Potency": "24.1 µM (active)"},
      {"smiles": "CCN1CCN(c2nc(NC3CC3)c3cc(OC)c(OC)cc3n2)CC1", "Potency": "24.1 µM (active)"}
    ]}
  ]
}
